# Experimental data published in PubChem BioAssay.
# Values joined by “and” are separate entries in the source; they are usually repeats but may differ in a detail not shown here. Equal values may be shown once. Results filed as inconclusive are left out. Active and inactive are the calls of the source. Unless noted, cut-off not given; nearly all actives show AC50 up to about 30 µM.
# Experiments:
# [1] = survival rescue of mitochondrial mutant cells in low glucose, primary screen, MELAS cybrids, Rieske KO mouse fibroblasts, CellTiter-Glo (AID 1508586;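 active means mean z-score across replicates of 1.96 or higher in either the MELAS or the Rieske mutant cell line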;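 further: z relative to plate mean and SD of compound and empty wells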)
# [2] = ovarian cancer cell viability with rucaparib, profiling panel, oncology-focused library, rucaparib conditional (AID 1508598;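 active means normalized viability below 100% at a tested concentration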); conditions: patient-derived ovarian cancer cells, CellTiter-Glo viability, 144 h, stronger effect = lower value
# [3] = growth inhibition of DIPG glioma cells, dose response, cell-based, SU-DIPG-XIII, MIPE4.0, CellTiter-Glo, qHTS (AID 1347061; cut-off not given, nearly all actives have AC50 up to about 37 µM;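 further: cells exposed to compound for 48 hours before readout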); conditions: SU-DIPG-XIII viability, CellTiter-Glo ATP luminescence
# [4] = growth inhibition of DIPG glioma cells, dose response, cell-based, JHH-DIPG-1, MIPE4.0, CellTiter-Glo, qHTS (AID 1347062; cut-off not given, nearly all actives have AC50 up to about 27 µM;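 on AC50: cells exposed to compound for two days before readout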); conditions: JHH-DIPG-1 viability, CellTiter-Glo ATP luminescence
# [5] = growth inhibition of DIPG glioma cells, dose response, cell-based, SU-DIPG-IV, MIPE4.0, CellTiter-Glo, qHTS (AID 1347063); conditions: SU-DIPG-IV viability, CellTiter-Glo ATP luminescence;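 further: compound exposure lasted 48 hours before the viability readout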
# [6] = SU-DIPG-VI glioma cell viability, MIPE4.0 library, CellTiter-Glo luminescence, qHTS (AID 1347066); conditions: CellTiter-Glo ATP luminescence;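 further: cells exposed to compound for 48 hours before readout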
# [7] = sensitizers of A549 cells to miR-34 induction, primary screen, imaging, A549 dox-inducible miR-34, nuclei and caspase counts (AID 1347080;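 active means compounds whose cell count with miR-34 switched on is under 0.7 times the count with it off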); conditions: A549 miR-34 inducible, Hoechst nuclei count, 48 h
# [8] = JHH-DIPG-1 glioma cell viability, MIPE5.0 library, CellTiter-Glo luminescence, qHTS (AID 1347067; cut-off not given, nearly all actives have AC50 up to about 26 µM;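 further: cells exposed to compound for 48 hours before readout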); conditions: JHH-DIPG-1 glioma viability, CellTiter-Glo ATP luminescence
# [9] = growth inhibition of DIPG glioma cells, dose response, cell-based, SU-DIPG-XIII, MIPE5.0, CellTiter-Glo, qHTS (AID 1347064; cut-off not given, nearly all actives have AC50 up to about 23 µM;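 further: cells exposed to compound for 48 hours before the viability read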); conditions: SU-DIPG-XIII viability, CellTiter-Glo ATP luminescence
# [10] = viability loss in pontine glioma line – cell-based, SU-DIPG-XXV, MIPE5.0, CellTiter-Glo, qHTS, dose response (AID 1347065; cut-off not given, nearly all actives have AC50 up to about 26 µM;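 further: cells exposed to compound for 48 hours before ATP readout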); conditions: CellTiter-Glo ATP luminescence
# [11] = SU-DIPG-XXV glioma cell viability, MIPE5.0 library, qHTS (AID 1347068; cut-off not given, nearly all actives have IC50 up to about 30 µM)
# [12] = modifiers of HSF1 nuclear foci, imaging, Selleck Cancer Library (AID 1347162; in the data active means plate-normalised HSF1 focus index below about 0.46); conditions: human cells, at 10 µM; SSMD: measured here: HSF1 foci SSMD mean; cell count: measured here: cell number; plate-normalised HSF1 focus index: stronger effect = lower value
# [13] = MELAS cybrid survival, CellTiter-Glo 48 h, stronger effect = higher value
# [14] = Rieske KO mouse fibroblast survival, CellTiter-Glo 72 h
# [15] = stronger effect = lower value, cell number ratio, induced over uninduced
# [16] = measured here: relative caspase fold change +Dox/-Dox
# [17] = measured here: total cells with miR-34 induction, stronger effect = lower value
# [18] = measured here: total cells without miR-34 induction
structure (smiles),measurement,setting,value
CC1COC2(CCN(c3nc(=O)c4cc(C(F)(F)F)cc([N+](=O)[O-])c4s3)CC2)O1 (stereo unspecified),z-score,[1]; [13],-0.641 (inactive)
same,z-score,[1]; [14],-0.174
same,viability,"[2]; at 0.000305 µM, OCI-C5x cells, with rucaparib 10 µM, 100% = cells with rucaparib alone",115% (inactive)
same,viability,"[2]; at 0.000305 µM, OCI-C5x cells, without rucaparib",107% (inactive)
same,viability,"[2]; at 0.000305 µM, OCI-P5x cells, with rucaparib 20 µM, 100% = cells with rucaparib alone",99.5% (active)
same,viability,"[2]; at 0.000305 µM, OCI-P5x cells, without rucaparib",95.5% (active)
same,viability,"[2]; at 0.00122 µM, OCI-C5x cells, with rucaparib 10 µM, 100% = cells with rucaparib alone",134% (inactive)
same,viability,"[2]; at 0.00122 µM, OCI-C5x cells, without rucaparib",116% (inactive)
same,viability,"[2]; at 0.00122 µM, OCI-P5x cells, with rucaparib 20 µM, 100% = cells with rucaparib alone",105% (inactive)
same,viability,"[2]; at 0.00122 µM, OCI-P5x cells, without rucaparib",94.9% (active)
same,viability,"[2]; at 0.00488 µM, OCI-C5x cells, with rucaparib 10 µM, 100% = cells with rucaparib alone",129% (inactive)
same,viability,"[2]; at 0.00488 µM, OCI-C5x cells, without rucaparib",119% (inactive)
same,viability,"[2]; at 0.00488 µM, OCI-P5x cells, with rucaparib 20 µM, 100% = cells with rucaparib alone",102% (inactive)
same,viability,"[2]; at 0.00488 µM, OCI-P5x cells, without rucaparib",104% (inactive)
same,viability,"[2]; at 0.0195 µM, OCI-C5x cells, with rucaparib 10 µM, 100% = cells with rucaparib alone",126% (inactive)
same,viability,"[2]; at 0.0195 µM, OCI-C5x cells, without rucaparib",112% (inactive)
same,viability,"[2]; at 0.0195 µM, OCI-P5x cells, with rucaparib 20 µM, 100% = cells with rucaparib alone",105% (inactive)
same,viability,"[2]; at 0.0195 µM, OCI-P5x cells, without rucaparib",106% (inactive)
same,viability,"[2]; at 0.0781 µM, OCI-C5x cells, with rucaparib 10 µM, 100% = cells with rucaparib alone",118% (inactive)
same,viability,"[2]; at 0.0781 µM, OCI-C5x cells, without rucaparib",116% (inactive)
same,viability,"[2]; at 0.0781 µM, OCI-P5x cells, with rucaparib 20 µM, 100% = cells with rucaparib alone",107% (inactive)
same,viability,"[2]; at 0.0781 µM, OCI-P5x cells, without rucaparib",103% (inactive)
same,viability,"[2]; at 0.313 µM, OCI-C5x cells, with rucaparib 10 µM, 100% = cells with rucaparib alone",121% (inactive)
same,viability,"[2]; at 0.313 µM, OCI-C5x cells, without rucaparib",118% (inactive)
same,viability,"[2]; at 0.313 µM, OCI-P5x cells, with rucaparib 20 µM, 100% = cells with rucaparib alone",111% (inactive)
same,viability,"[2]; at 0.313 µM, OCI-P5x cells, without rucaparib",108% (inactive)
same,viability,"[2]; at 1.25 µM, OCI-C5x cells, with rucaparib 10 µM, 100% = cells with rucaparib alone",115% (inactive)
same,viability,"[2]; at 1.25 µM, OCI-C5x cells, without rucaparib",130% (inactive)
same,viability,"[2]; at 1.25 µM, OCI-P5x cells, with rucaparib 20 µM, 100% = cells with rucaparib alone",102% (inactive)
same,viability,"[2]; at 1.25 µM, OCI-P5x cells, without rucaparib",108% (inactive)
same,viability,"[2]; at 5 µM, OCI-C5x cells, with rucaparib 10 µM, 100% = cells with rucaparib alone",122% (inactive)
same,viability,"[2]; at 5 µM, OCI-C5x cells, without rucaparib",121% (inactive)
same,viability,"[2]; at 5 µM, OCI-P5x cells, with rucaparib 20 µM, 100% = cells with rucaparib alone",108% (inactive)
same,viability,"[2]; at 5 µM, OCI-P5x cells, without rucaparib",105% (inactive)
Cc1nc2c([nH]1)CCN(C(=O)c1ccc(NC(=O)c3ccccc3-c3ccccc3)cc1)c1ccccc1-2,z-score,[1]; [13],-0.466 (inactive)
same,z-score,[1]; [14],0.668
CN(N=O)C(=O)N[C@H]1C(O)OC(CO)[C@@H](O)[C@@H]1O (stereo partly specified),outcome,[3],inactive
same,outcome,[4],inactive
same,outcome,[5],inactive
same,outcome,[6],inactive
COc1cc2c(cc1OC)[C@@H]1Cc3ccc(OC)c(OC)c3CN1CC2,outcome,[3],inactive
same,outcome,[4],inactive
same,outcome,[5],inactive
same,outcome,[6],inactive
same,fold change,[7]; [15],0.902 (inactive)
same,fold change,[7]; [16],0.654
same,cell count,[7]; [17],9170
same,cell count,[7]; [18],10200
same,z-score,[1]; [13],-0.395 (inactive)
same,z-score,[1]; [14],0.428
Cc1nnc(C(C)C)n1C1C[C@H]2CC[C@@H](C1)N2CC[C@H](NC(=O)C1CCC(F)(F)CC1)c1ccccc1 (stereo partly specified),outcome,[3],inactive
same,outcome,[4],inactive
same,outcome,[5],inactive
same,outcome,[6],inactive
COC(=O)N[C@H](C(=O)N1CCC[C@H]1c1ncc(-c2ccc(-c3ccc(-c4cnc([C@@H]5CCCN5C(=O)[C@@H](NC(=O)OC)C(C)C)[nH]4)cc3)cc2)[nH]1)C(C)C,outcome,[3],inactive
same,outcome,[4],inactive
same,AC50,[5],26.4 µM (active)
same,AC50,[8],23.5 µM (active)
CCC[C@H]1C[C@H](C(=O)N[C@@H]([C@@H]2O[C@@H](SC)[C@@H](O)[C@@H](O)[C@H]2O)[C@H](C)Cl)N(C)C1,outcome,[3],inactive
same,outcome,[4],inactive
same,outcome,[5],inactive
same,outcome,[6],inactive
N#CC1(c2cccc(C(=O)Nc3cc(Oc4ccc5nc(NC(=O)C6CC6)sc5n4)ccc3F)c2Cl)CC1,AC50,[3],0.935 µM (active)
same,AC50,[4],18.7 µM (active)
same,AC50,[9],0.742 µM (active)
same,AC50,[10],0.833 µM (active)
same,outcome,[6],inactive
N[C@H]1CN(c2c(F)cc3c(=O)c(C(=O)O)cn(C4C[C@H]4F)c3c2Cl)CC12CC2 (stereo partly specified),outcome,[3],inactive
same,outcome,[4],inactive
same,outcome,[5],inactive
same,outcome,[6],inactive
N#CC[C@H](C1CCCC1)n1cc(-c2ncnc3[nH]ccc23)cn1,outcome,[3],inactive
same,outcome,[4],inactive
same,outcome,[5],inactive
same,outcome,[6],inactive
same,outcome,[11],inactive
same,SSMD,[12],3.63
same,cell count,[12],7430
same,plate-normalised HSF1 focus index,[12],1.23 (inactive)
NC(N)=Nc1nc(CSCCC(N)=NS(N)(=O)=O)cs1,outcome,[3],inactive
same,outcome,[4],inactive
same,outcome,[5],inactive
same,outcome,[6],inactive
same,fold change,[7]; [15],0.921 (inactive) and 0.901 (inactive) and 0.846 (inactive)
same,fold change,[7]; [16],1.73 and 0.639 and 1.03
same,cell count,[7]; [17],9300 and 8340 and 7700
same,cell count,[7]; [18],10100 and 9260 and 9100
same,z-score,[1]; [13],0.605 (inactive) and -0.262 (inactive)
same,z-score,[1]; [14],-0.158 and 0.443
C1=C/COCc2cc(ccc2OCCN2CCCC2)Nc2nccc(n2)-c2cccc(c2)OCC/1,AC50,[3],14.8 µM (active)
same,AC50,[4],4.18 µM (active)
same,AC50,[5],2.35 µM (active)
same,AC50,[6],5.26 µM (active)
Cn1c(N2CCCCS2(=O)=O)nc(C(=O)NCc2ccc(F)cc2)c(O)c1=O,outcome,[3],inactive
same,outcome,[4],inactive
same,outcome,[5],inactive
same,outcome,[6],inactive
same,fold change,[7]; [15],0.915 (inactive)
same,fold change,[7]; [16],0.973
same,cell count,[7]; [17],7350
same,cell count,[7]; [18],8040
same,z-score,[1]; [13],-0.418 (inactive)
same,z-score,[1]; [14],0.522
Clc1cccc(-c2nnnn2Cc2cccnc2)c1Cl,outcome,[3],inactive
same,outcome,[4],inactive
same,outcome,[5],inactive
same,outcome,[6],inactive
CNc1ccc(C(=O)Oc2cc(ON[N+](=O)N(C)C)c([N+](=O)[O-])cc2C#N)cc1,outcome,[3],inactive
same,outcome,[4],inactive
same,outcome,[5],inactive
same,outcome,[6],inactive
COc1ccc2cc([S+]([O-])Cc3ncc(C)c(OC)c3C)nc2c1,outcome,[3],inactive
same,outcome,[4],inactive
same,outcome,[5],inactive
same,outcome,[6],inactive
CC(C)CN(C[C@@H](O)[C@H](Cc1ccccc1)NC(=O)O[C@H]1CO[C@H]2OCC[C@H]21)S(=O)(=O)c1ccc(N)cc1,AC50,[3],20.9 µM (active)
same,outcome,[4],inactive
same,outcome,[5],inactive
same,AC50,[6],23.5 µM (active)
same,z-score,[1]; [13],0.705 (inactive)
same,z-score,[1]; [14],0.765
CC(O)C1C(=O)N2C(C(=O)O)=C(SC3CNC(C(=O)N(C)C)C3)C(C)C12 (stereo unspecified),outcome,[3],inactive
same,outcome,[4],inactive
same,outcome,[5],inactive
same,outcome,[6],inactive
same,fold change,[7]; [15],0.9 (inactive) and 0.956 (inactive)
same,fold change,[7]; [16],2.32 and 0.899
same,cell count,[7]; [17],9280 and 7430
same,cell count,[7]; [18],10300 and 7780
same,z-score,[1]; [13],-0.432 (inactive)
same,z-score,[1]; [14],0.361
Cc1ccn(-c2ccc(-c3ncco3)cc2)c(=O)c1-c1ccc2nc(N)ncc2c1,outcome,[3],inactive
same,outcome,[4],inactive
same,outcome,[5],inactive
same,outcome,[6],inactive
same,outcome,[8],inactive
